Laboratory results published in PubChem BioAssay (NCI).
Compounds without any hit were thinned out: in the full panel of roughly 79,000, 15% have a hit. Values without a mark were called inactive. Activity calls are given as the source filed them. Rule as the data show it: active = growth inhibition above about 70%; inactive = the rest.

Key:
[1] = NCI Yeast Anticancer Drug Screen. Data for the rad50 strain (AID 155);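 also: 0% = growth of vehicle-only cultures of the same strain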; details: S. cerevisiae rad50 strain growth inhibition; at 50.0 µM; hits give high values
Method in brief: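 DNA repair mutant yeast, compound exposure, growth read-out; inhibition is taken relative to vehicle.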

[2] = NCI Yeast Anticancer Drug Screen. Data for the mec2-1 strain (AID 157); details: S. cerevisiae mec2-1 strain, at 50.0 µM, hits give high values
Method in brief: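 Yeast mec2-1 mutant treated with compound. Readout: growth inhibition vs vehicle controls.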

[3] = NCI Yeast Anticancer Drug Screen. Data for the sgs1 mgt1 strain (AID 161);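 also: 0% = growth of cultures given vehicle only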; details: S. cerevisiae sgs1 mgt1 strain, at 50.0 µM, hits give high values
Method in brief: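 Genetically altered yeast, compound exposure, growth inhibition relative to vehicle.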

[4] = NCI Yeast Anticancer Drug Screen. Data for the cln2 rad14 strain (AID 165);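 also: 0% = growth equal to vehicle treated cultures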; details: S. cerevisiae cln2 rad14 strain, at 50.0 µM, hits give high values
Method in brief: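 cln2 rad14 yeast strain; compound exposure; growth inhibition read vs vehicle controls.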

[5] = NCI Yeast Anticancer Drug Screen. Data for the bub3 strain (AID 167); details: S. cerevisiae bub3 mutant strain, at 50.0 µM, hits give high values
Method in brief: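 In this screen, a yeast mutant lacking normal mitotic checkpoint function is challenged with compound. Relative growth versus vehicle gives the inhibition value.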

[6] = NCI Yeast Anticancer Drug Screen. Data for the mlh1 rad18 strain (AID 175); details: S. cerevisiae mlh1 rad18 strain growth inhibition; at 50.0 µM; hits give high values
Method in brief: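 Yeast w/ defined DNA-repair lesions; compound exposure; growth vs vehicle controls → % inhibition.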

Compound: COP(=S)(c1ccccc1)N(C)C(=O)Oc1cccc(C(C)C)c1 (configuration not stated)
- growth inhibition [1]: 21.2%
- growth inhibition [2]: 30.7%
- growth inhibition [3]: 34.2%
- growth inhibition [4]: 25.8%
- growth inhibition [5]: 43.8%
- growth inhibition [6]: 45.7%

Compound: Cn1nc2ccc3nccc(NCCNCCCl)c3c2n1
- growth inhibition [1]: 6.95%
- growth inhibition [2]: -30.8%
- growth inhibition [3]: -22.1%
- growth inhibition [4]: 2.7%
- growth inhibition [5]: -19.2%
- growth inhibition [6]: -20.8%

Compound: N#CC1OC1c1cccnc1 (configuration not stated)
- growth inhibition [1]: 3.9%
- growth inhibition [2]: -1.45%
- growth inhibition [3]: -4.45%
- growth inhibition [4]: 20.6%
- growth inhibition [5]: 29.3%
- growth inhibition [6]: -16.1%

Compound: CC(=O)C(I)C(C)=O.[Cr]
- growth inhibition [1]: 2.45%
- growth inhibition [2]: -18.9%
- growth inhibition [3]: 8.6%
- growth inhibition [4]: 16.4%
- growth inhibition [5]: 14.4%
- growth inhibition [6]: 5.4%

Compound: CNCCc1ccccc1
- growth inhibition [1]: 26%
- growth inhibition [2]: 6.05%
- growth inhibition [3]: 14.3%
- growth inhibition [4]: 14.6%
- growth inhibition [5]: -33.8%
- growth inhibition [6]: -3.05%

Compound: N/C(=N\NC(=O)c1ccc([N+](=O)[O-])cc1)N[N+](=O)[O-]
- growth inhibition [1]: -11.1%
- growth inhibition [2]: -12.2%
- growth inhibition [3]: -3.65%
- growth inhibition [4]: 28.8%
- growth inhibition [5]: 11.2%
- growth inhibition [6]: 1.75%

Compound: CCN(CC)C1CCCCC1
- growth inhibition [1]: 19.8%
- growth inhibition [2]: 16.1%
- growth inhibition [3]: -0.9%
- growth inhibition [4]: -35.7%
- growth inhibition [5]: -0.9%
- growth inhibition [6]: 11.2%

Compound: CC1CC[Si](C)(C)CC12C(=O)NC(=O)NC2=O (configuration not stated)
- growth inhibition [1]: 6.65%
- growth inhibition [2]: 1.95%
- growth inhibition [3]: 19.6%
- growth inhibition [4]: -0.05%
- growth inhibition [5]: 10.1%
- growth inhibition [6]: -7.05%

Compound: CC1(C(=N)N)CCOC1=O (configuration not stated)
- growth inhibition [1]: 4.4%
- growth inhibition [2]: 18.5%
- growth inhibition [3]: -10.8%
- growth inhibition [4]: 4.5%
- growth inhibition [5]: -1%
- growth inhibition [6]: 7.55%

Compound: CCC(=O)N/N=C(\N)N[N+](=O)[O-]
- growth inhibition [1]: -16.1%
- growth inhibition [2]: -6.55%
- growth inhibition [3]: -20.5%
- growth inhibition [4]: -83.6%
- growth inhibition [5]: -3.1%
- growth inhibition [6]: -9.65%

Compound: O=C(O)C(Br)CBr (configuration not stated)
- growth inhibition [1]: 4.7%
- growth inhibition [2]: 17.6%
- growth inhibition [3]: 27.2%
- growth inhibition [4]: -13.2%
- growth inhibition [5]: -1.55%
- growth inhibition [6]: 34.5%

Compound: c1ccc(CCN2CCCCC2)cc1
- growth inhibition [1]: 23.2%
- growth inhibition [2]: -4.6%
- growth inhibition [3]: 10.4%
- growth inhibition [4]: -2.45%
- growth inhibition [5]: -14.5%
- growth inhibition [6]: 33.9%

Compound: CCOc1ccccc1C=C(C#N)C#N
- growth inhibition [1]: -2.25%
- growth inhibition [2]: 6%
- growth inhibition [3]: 19.1%
- growth inhibition [4]: 12.2%
- growth inhibition [5]: 1.75%
- growth inhibition [6]: -4.15%

Compound: COC(=O)c1ccccc1NC(C)=O
- growth inhibition [1]: -13.8%
- growth inhibition [2]: -9.25%
- growth inhibition [3]: -8.95%
- growth inhibition [4]: -38.4%
- growth inhibition [5]: -8.5%
- growth inhibition [6]: 2.15%

Compound: CC1(C)C(=O)/C(=N\O)C[C@@]2(C)C1=CC[C@@H]1[C@@H]2CC[C@]2(C)C(=O)/C(=N/O)C[C@@H]12
- growth inhibition [1]: 1.55%
- growth inhibition [2]: -5.25%
- growth inhibition [3]: -0.05%
- growth inhibition [4]: -45.1%
- growth inhibition [5]: -1%
- growth inhibition [6]: -12.1%

Compound: O=c1c(O)c(-c2ccccc2)oc2ccccc12.[Zr]
- growth inhibition [1]: -22.1%
- growth inhibition [2]: -6.65%
- growth inhibition [3]: -7.7%
- growth inhibition [4]: 18.4%
- growth inhibition [5]: 22.4%
- growth inhibition [6]: -7.75%

Compound: C=C1C(=O)OC2/C=C(\C)CC/C=C(/C)CC(OC(=O)/C(=C/CO)CO)C12 (configuration not stated)
- growth inhibition [1]: 6.3%
- growth inhibition [2]: -11.6%
- growth inhibition [3]: 14.7%
- growth inhibition [4]: 13%
- growth inhibition [5]: -6%
- growth inhibition [6]: -54.7%

Compound: CCCOP1(=O)C=C(O)C(Cl)=C(C)C1 (configuration not stated)
- growth inhibition [1]: -32.5%
- growth inhibition [2]: -15.4%
- growth inhibition [3]: -42.8%
- growth inhibition [4]: -12.8%
- growth inhibition [5]: -19.4%
- growth inhibition [6]: -46.8%

Compound: CCOP(=O)(OCC)Oc1c(Cl)c(Cl)c(O)c(Cl)c1Cl
- growth inhibition [1]: -23.1%
- growth inhibition [2]: -15.7%
- growth inhibition [3]: 4.2%
- growth inhibition [4]: -17.6%
- growth inhibition [5]: 6.4%
- growth inhibition [6]: -8.5%

Compound: CC([NH-])C[NH-].CC([NH-])C[NH-].[Cl-].[Cl-].[Co+3].[O-][Cl+3]([O-])([O-])O (configuration not stated)
- growth inhibition [1]: 37.5%
- growth inhibition [2]: 12.6%
- growth inhibition [3]: 40.5%
- growth inhibition [4]: 25.6%
- growth inhibition [5]: 16.9%
- growth inhibition [6]: 1.6%

Compound: CC/C=C/C1(C)C(=O)NC(=S)NC1=O
- growth inhibition [1]: 5.15%
- growth inhibition [2]: 3.1%
- growth inhibition [3]: -7.3%
- growth inhibition [4]: 1.7%
- growth inhibition [5]: 11.4%
- growth inhibition [6]: -2.95%

Compound: O=C1CC=C2C3CC4N(CCC45c4ccccc4N1C25)C/C3=C\CO (configuration not stated)
- growth inhibition [1]: 22.8%
- growth inhibition [2]: -11.7%
- growth inhibition [3]: -5.3%
- growth inhibition [4]: 0%
- growth inhibition [5]: 37%
- growth inhibition [6]: -38%

Compound: CC(C)CCON=O
- growth inhibition [1]: -11.3%
- growth inhibition [2]: -9.4%
- growth inhibition [3]: -28.2%
- growth inhibition [4]: -9.05%
- growth inhibition [5]: -13.1%
- growth inhibition [6]: -35.6%

Compound: [I][Ni][I].c1ccc([PH+](c2ccccc2)c2ccccc2)cc1.c1ccc([PH+](c2ccccc2)c2ccccc2)cc1
- growth inhibition [1]: 21%
- growth inhibition [2]: 38.4%
- growth inhibition [3]: 64%
- growth inhibition [4]: 17.6%
- growth inhibition [5]: 5.7%
- growth inhibition [6]: 48.7%

Compound: NC(CSSCC(N)C(=O)c1ccccc1)C(=O)c1ccccc1 (configuration not stated)
- growth inhibition [1]: 23.9%
- growth inhibition [2]: 0.8%
- growth inhibition [3]: 9.3%
- growth inhibition [4]: 6%
- growth inhibition [5]: 6.55%
- growth inhibition [6]: 4.35%

Compound: c1ccc2sc(SNC3CCCCC3)nc2c1
- growth inhibition [1]: -29.7%
- growth inhibition [2]: -65.1%
- growth inhibition [3]: -60.1%
- growth inhibition [4]: -128%
- growth inhibition [5]: 13.6%
- growth inhibition [6]: 2.4%

Compound: C=CCn1nnnc1N
- growth inhibition [1]: -4.3%
- growth inhibition [2]: -16.8%
- growth inhibition [3]: -5.55%
- growth inhibition [4]: -37.9%
- growth inhibition [5]: 3.1%
- growth inhibition [6]: -6.2%

Compound: N#CN
- growth inhibition [1]: -9.55%
- growth inhibition [2]: -17.2%
- growth inhibition [3]: 22.1%
- growth inhibition [4]: -16.1%
- growth inhibition [5]: -13.2%
- growth inhibition [6]: -5.8%

Compound: O=C1NCC2C3CCC(O3)C12 (configuration not stated)
- growth inhibition [1]: -6.3%
- growth inhibition [2]: -16.1%
- growth inhibition [3]: 7.95%
- growth inhibition [4]: -10.2%
- growth inhibition [5]: -17.4%
- growth inhibition [6]: -12.1%

Compound: NNC(=O)Nc1ccc([N+](=O)[O-])cc1[N+](=O)[O-]
- growth inhibition [1]: 63.8%
- growth inhibition [2]: 0%
- growth inhibition [3]: 34.7%
- growth inhibition [4]: 20.2%
- growth inhibition [5]: 38.4%
- growth inhibition [6]: 20.5%

Compound: Nc1ccc2c(c1)[O][Sn]([c]1ccccc1)([c]1ccccc1)[O]C2=O
- growth inhibition [1]: 85.5% (active)
- growth inhibition [2]: 89.5% (active)
- growth inhibition [3]: 89.1% (active)
- growth inhibition [4]: 89.2% (active)
- growth inhibition [5]: 88.1% (active)
- growth inhibition [6]: 89.3% (active)

Compound: O=c1[nH]c(=O)n(Cl)c(=O)n1Cl
- growth inhibition [1]: 16.4%
- growth inhibition [2]: 23.1%
- growth inhibition [3]: 14.2%
- growth inhibition [4]: 6.2%
- growth inhibition [5]: 31%
- growth inhibition [6]: 21.9%

Compound: O=C(CCc1ccccc1)Nc1ccc(Cl)cc1C(=O)c1ccccc1
- growth inhibition [1]: -0.85%
- growth inhibition [2]: 20.2%
- growth inhibition [3]: 24.4%
- growth inhibition [4]: -26.2%
- growth inhibition [5]: 54.1%
- growth inhibition [6]: 28.6%

Compound: CCC1(CC)C(=O)NC(=O)[N]([Sn]([CH3])([CH3])[N]2C(=O)NC(=O)C(CC)(CC)C2=O)C1=O
- growth inhibition [1]: -17.3%
- growth inhibition [2]: -3.7%
- growth inhibition [3]: 7.05%
- growth inhibition [4]: -19.4%
- growth inhibition [5]: -1.3%
- growth inhibition [6]: -26.1%

Compound: C=C(C(=C)P(=S)(C(C)C)C(C)C)P(=S)(C(C)C)C(C)C
- growth inhibition [1]: -8.65%
- growth inhibition [2]: -10.6%
- growth inhibition [3]: 4.75%
- growth inhibition [4]: 24.1%
- growth inhibition [5]: -7%
- growth inhibition [6]: -3.45%

Compound: O=[N+]([O-])c1ccc2nc(-c3ccc(S(=O)(=O)F)cc3)cc(Cl)c2c1
- growth inhibition [1]: -19.1%
- growth inhibition [2]: 16.9%
- growth inhibition [3]: 4.45%
- growth inhibition [4]: -12.4%
- growth inhibition [5]: 13.3%
- growth inhibition [6]: -9.9%

Compound: S=P(C1CCCCC1)(C1CCCCC1)C(c1cccnc1)N1CCCC1 (configuration not stated)
- growth inhibition [1]: -6.85%
- growth inhibition [2]: -9.1%
- growth inhibition [3]: -6.3%
- growth inhibition [4]: -5.85%
- growth inhibition [5]: 20.6%
- growth inhibition [6]: 14.1%

Compound: C=CC(Cl)OC(=O)C(C)O (configuration not stated)
- growth inhibition [1]: 16.5%
- growth inhibition [2]: 20.2%
- growth inhibition [3]: 15.2%
- growth inhibition [4]: 11.3%
- growth inhibition [5]: 1.55%
- growth inhibition [6]: 6.4%

Compound: CN1[C@@H](CC(=O)c2ccccc2)CCC[C@H]1CC(=O)c1ccccc1
- growth inhibition [1]: 21.2%
- growth inhibition [2]: 5.4%
- growth inhibition [3]: 42.5%
- growth inhibition [4]: 37.3%
- growth inhibition [5]: 28.2%
- growth inhibition [6]: 1.25%

Compound: CC(=O)CCNC1(c2ccccc2)CCCCC1
- growth inhibition [1]: 3.6%
- growth inhibition [2]: 2.95%
- growth inhibition [3]: -2.65%
- growth inhibition [4]: -0.65%
- growth inhibition [5]: -2.5%
- growth inhibition [6]: -2.9%

Compound: O=C(O)CCCO
- growth inhibition [1]: -13.8%
- growth inhibition [2]: -20.3%
- growth inhibition [3]: -23.9%
- growth inhibition [4]: 3.3%
- growth inhibition [5]: 1.45%
- growth inhibition [6]: -10.4%

Compound: CCCCCCCNC(c1ccccc1)C(O)c1ccccc1 (configuration not stated)
- growth inhibition [1]: 8.4%
- growth inhibition [2]: 10.4%
- growth inhibition [3]: 12.1%
- growth inhibition [4]: -40.2%
- growth inhibition [5]: 1.55%
- growth inhibition [6]: -3.05%
